26 molecules from PubChem BioAssay (NCATS) can be followed below.

Active and inactive are the calls of the source. Entries that show only a call come without a potency. Unless noted, calls follow the shape of the full dose curve.

Assay in the first assay: not given
The conditions noted are these: Ebola virus entry cell assay, ratio channel.
Take `CCS(=O)(=O)CCn1c([N+](=O)[O-])cnc1C`: the outcome was inactive.
As to `CC(O)(P(=O)(O)O)P(=O)(O)O`, the result was inactive.
Take `CC(NC(C)(C)C)C(=O)c1cccc(Cl)c1` (stereo unspecified): the result was inactive.
Same read-out and setting: then `CN1C(C(=O)Nc2ccccn2)=C(O)c2ccccc2S1(=O)=O`, with “inactive”; and `Nc1nc2ccc(OC(F)(F)F)cc2s1`, with “inactive”.
The AC50 is the midpoint of the concentration-response curve, whichever way the signal moves. Turning to `CNCCCC12CCC(c3ccccc31)c1ccccc12`, the AC50 was 3.16 µM (active).
With `CC(CCc1ccc(O)cc1)NCCc1ccc(O)c(O)c1` (stereo unspecified), the outcome was inactive.
On to `S=c1nc[nH]c2nc[nH]c12`, for which the outcome was inactive.
On to `Nc1nc(Cl)nc2c1ncn2[C@@H]1O[C@H](CO)[C@@H](O)[C@@H]1F`, for which the result was inactive.
Regarding `Cn1nnc2c(C(N)=O)ncn2c1=O`, the outcome was inactive.
The same measure, in the same setting: then `O=P1(N(CCCl)CCCl)NCCCO1` (stereo unspecified), with “inactive”.
Regarding `CC1COc2c(N3CCN(C)CC3)c(F)cc3c(=O)c(C(=O)O)cn1c23` (stereo unspecified), the result was inactive.
Still for that read-out and setting: the entry for `C[N+](C)(C)CC(O)CC(=O)[O-]` (stereo unspecified) is “inactive”.
The same measure, in the same setting: the entry for `NC(=O)c1cnccn1` is “inactive”; for `NC(=O)COCCN1CCN(C(c2ccccc2)c2ccc(Cl)cc2)CC1` (stereo unspecified) it is “inactive”; for `C=CCC1([C@H](C)CCC)C(=O)NC(=O)NC1=O` it is “inactive”.
On the same count and under the same terms, the entry for `Cc1noc(NS(=O)(=O)c2ccc(N)cc2)c1C` is “inactive”; for `CCC1=C(C)CN(C(=O)NCCc2ccc(S(=O)(=O)NC(=O)NC3CCC(C)CC3)cc2)C1=O` (stereo unspecified) it is “inactive”; for `Nc1ccc(C(=O)O)c(O)c1` it is “inactive”.
`NC(N)=Nc1nc(CSCC/C(N)=N/S(N)(=O)=O)cs1`: the result was inactive.
For `O=C1CN(/N=C/c2ccc([N+](=O)[O-])o2)C(=O)N1`, the outcome was inactive.
Still for that read-out and setting: then `Cc1nnc(SCC2=C(C(=O)O)N3C(=O)[C@@H](NC(=O)Cn4cnnn4)[C@H]3SC2)s1`, with “inactive”.
On the same count and under the same terms, then `Nc1ccc(S(=O)(=O)c2ccc(N)cc2)cc1`, with “inactive”; and `NC(=O)CC[C@@H]1NC(=O)[C@H](Cc2ccccc2)NC(=O)[C@H](Cc2ccc(O)cc2)NC(=O)CCSSC[C@@H](C(=O)N2CCC[C@H]2C(=O)N[C@@H](CCCN=C(N)N)C(=O)NCC(N)=O)NC(=O)[C@H](CC(N)=O)NC1=O`, with “inactive”.
The same measure, in the same setting: then `Clc1ccc2nsnc2c1NC1=NCCN1`, with “inactive”.

A short description of another assay: Immunotoxin (HA22) sensitization/mitigation study. Vehicle arm (PBS) (AID 1159510; call rule not given here; also: potency is read from the fitted curve at half-maximal effect). The conditions noted are these: cancer cells viability with PBS vehicle (HA22 study); series mostly up to 46.1 µM; viability (% of control): at the top concentration.
As for `Nc1nc2ccc(OC(F)(F)F)cc2s1`, the Potency is 23.5 µM (active).
On the same count and under the same terms, then `S=c1nc[nH]c2nc[nH]c12`, with 0.605 µM (active).
`O=P1(N(CCCl)CCCl)NCCCO1` (stereo unspecified): the “viability (% of control)” value is 102% (inactive).

Another assay in a line: High-throughput drug toxicity screening in the BPDCN cell line Gen2.2 (AID 1224824; call rule not given here;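 also: cells exposed to compounds for 48 h before reading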). The settings on record: Gen2.2 BPDCN cells; at 45.8 µM (top of the series) unless noted. In a few lines: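 Seed 500 exponentially growing Gen2.2 cells/well; add compounds by pin tool; incubate 48 h, 37 °C, 5% CO2; add CellTiter-Glo, 15 min RT; read luminescence. % activity vs DMSO (100%) and bortezomib (0%).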
`C[C@]12CC[C@H]3[C@@H](CC[C@@]45O[C@H]4C(O)=C(C#N)C[C@]35C)[C@H]1CC[C@H]2O`: the cell viability, % of control (lower = more cytotoxic) worked out at 28.9%.
On the same count and under the same terms, the figure for `CC(NC(C)(C)C)C(=O)c1cccc(Cl)c1` (stereo unspecified) is 145%.
The same measure, in the same setting: the figure for `O=P1(N(CCCl)CCCl)NCCCO1` (stereo unspecified) is 17%.
